59 compounds from PubChem BioAssay AID504462 (Sanford-Burnham Center for Chemical Genomics, 2011) can be followed below.

One may read the inhibition as the change of the read-out against control, counted positive when it falls.

Out of some 340,000 compounds screened, about 1,700 (0.5%) were called active. Cut-off read from the data, not from the text of the source: active = inhibition above about 40%; inactive = the rest. The sample as a whole holds a higher share of actives than the screen did.

In the assay the target is Cysteine protease ATG4B (Homo sapiens) (UniProt Q9Y4P1). Briefly: blockers of ATG4B cysteine protease activity – biochemical, fluorescence, uHTS, primary screen (AID 504462). The note with it: ATG4B cleavage of LC3-PLA2, NBD-HPC fluorescence, 1 h; at 8.33 µM; stronger effect = higher value.
Chain of Cysteine protease ATG4B (Homo sapiens) (Q9Y4P1 whole entry, looked up): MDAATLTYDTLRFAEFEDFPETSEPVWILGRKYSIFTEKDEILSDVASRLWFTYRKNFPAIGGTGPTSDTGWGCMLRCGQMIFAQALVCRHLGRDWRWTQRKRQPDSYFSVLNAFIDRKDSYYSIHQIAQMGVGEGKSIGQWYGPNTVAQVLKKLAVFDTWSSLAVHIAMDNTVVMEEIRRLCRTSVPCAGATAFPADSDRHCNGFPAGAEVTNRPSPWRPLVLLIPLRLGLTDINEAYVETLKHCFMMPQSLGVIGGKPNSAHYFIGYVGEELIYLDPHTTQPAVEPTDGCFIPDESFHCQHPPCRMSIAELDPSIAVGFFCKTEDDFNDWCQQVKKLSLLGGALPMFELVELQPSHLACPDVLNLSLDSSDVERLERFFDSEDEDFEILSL
As to `COc1ccc(/C=C2\SC(=O)N(CCC(=O)NCCCn3ccnc3)C2=O)cc1`, the inhibition was 3.21% (inactive).
As for `CCC(C)(C)n1nnnc1C(c1cccs1)N1CCN(c2nc3ccccc3s2)CC1` (centres undefined), the figure is 1.17% (inactive).
The figure for `O=C(Nc1cccc2c1CCCC2)c1ccc(F)cc1` is 9.34% (inactive).
For the compound `COC(=O)c1ccc(CNC(=O)Cn2cc(C)c(=O)[nH]c2=O)cc1`, the inhibition is -5.77% (inactive).
As to `COc1ccc(NC(=O)CNc2cc(S(=O)(=O)N3CCOCC3)ccc2N2CCOCC2)c(OC)c1`, the inhibition was -0.66% (inactive).
The figure for `COc1ccc(NC(=O)CC2SC(N3CCCCC3)=NC2=O)cc1OC` (centres undefined) is -1.9% (inactive); for `O=C(CN1CCOCC1)Nc1c(-c2ccccc2)c2cc(Br)ccc2[nH]c1=O` it is 3.52% (inactive); for `O=C(Nc1cccc(Cl)c1N1CCOCC1)c1cccnc1` it is -5.52% (inactive).
Turning to `COCCCNC(=O)C1CCN(c2ccc(N3CCOCC3)nn2)CC1`, the inhibition is -8.6% (inactive).
For `O=C(Nc1nnc(SCc2c(Cl)cccc2Cl)s1)c1cccc([N+](=O)[O-])c1`, the inhibition was 7.45% (inactive).
As for `O=C1Nc2cc(Cl)c(Cl)cc2N(O)N1c1cc(Cl)cc(Cl)c1`, the figure is 42.3% (active); as for `CCN(CC)S(=O)(=O)c1ccc2c3c(cccc13)C(=O)S2`, -12.5% (inactive); as for `O=C(NCc1ccccc1)[C@H]1C[C@@H]1[C@H](NP(=O)(c1ccccc1)c1ccccc1)c1ccccc1`, 55.2% (active).
For the compound `O=C(NCCc1ccco1)c1ccc(OCc2cn3ccccc3n2)cc1`, the inhibition is -8.13% (inactive).
On to `Cn1c2c(c(=O)n(C)c1=O)C(c1ccc(O)cc1)Nc1ccccc1O2` (centres undefined), for which the inhibition was -5.48% (inactive).
Consider `NS(=O)(=O)c1cc(Cl)c(Cl)c(S(N)(=O)=O)c1`, for which the inhibition is 7.96% (inactive).
With `CCN1C(=O)/C(=C\N2CCN(c3cccc(Cl)c3)CC2)SC1=S`, the inhibition is 1.01% (inactive).
As for `CCOC(=O)c1c(C)[nH]c2c1-c1ccccc1C(=O)C2=O`, the figure is 47% (active).
On to `COc1ccc(NCCc2ccccn2)cc1`, for which the inhibition is -5.58% (inactive).
As for `CC1=C/C(=N\S(=O)(=O)c2ccccc2)C(C(C)C)=CC1=O`, the figure is 66% (active).
Consider `Cc1ccc(-c2csc(-c3c[nH]c4ccccc34)n2)cc1`, for which the inhibition is 4.81% (inactive).
As for `Cc1cccc(C)c1OCC(=O)NC(Cc1c[nH]c2ccccc12)C(=O)O` (centres undefined), the figure is 2.14% (inactive); as for `Cc1ccc(N=C2NC(=O)/C(=C/C=C/c3ccco3)S2)cc1C`, 47.9% (active); as for `Cc1ccc(N(CC(=O)Nc2cc(C)cc(C)c2)S(=O)(=O)c2cccc3nonc23)cc1`, 12.5% (inactive).
In the case of `O=C1C(=O)N(CC2COc3ccccc3O2)c2ccccc21` (centres undefined), the inhibition is 72.1% (active).
On to `O=C(c1ccc(Cl)c([N+](=O)[O-])c1)N1CCN(c2ccccc2)CC1`, for which the inhibition was -2.12% (inactive).
Regarding `CCOc1ccc(-n2c(SCC(=O)OC)nc3sc4c(c3c2=O)CCN(C)C4)cc1`, the inhibition is 5.88% (inactive).
As for `S=C(NCCc1ccccc1)NCc1ccccc1Cl`, the inhibition is 48.6% (active).
Take `CCc1ccccc1NC(=O)/C(=C/c1ccccc1)c1ccccc1`: the inhibition is 59.5% (active).
The figure for `CCn1c2c(c3ccc(OC)cc31)CCCC2=O` is -3.83% (inactive).
`N#CCC(=O)N/N=C/c1cn(Cc2ccc3ccccc3c2)c2ccccc12`: the inhibition was -9.5% (inactive).
The figure for `CCC1OC(c2ccc([N+](=O)[O-])cc2)=Nc2ccccc21` (centres undefined) is -2.62% (inactive).
Consider `Cc1cccc(C)c1N1CCN(S(=O)(=O)N2CCOCC2)CC1`, for which the inhibition is 19.1% (inactive).
As for `NS(=O)(=O)c1ccc(NC(=S)Nc2ccc(Br)c(Cl)c2)cc1`, the figure is 1.95% (inactive); as for `CC(C)(C)c1ccc(Oc2ccc(N)cc2)cc1`, 7.75% (inactive).
As to `O=C(Nc1cccc(F)c1)NC1CCCc2ccccc21` (centres undefined), the inhibition was 72.2% (active).
As for `CCCn1c(C)cc(-c2csc(NC(=O)CCc3nc4ccccc4c(=O)[nH]3)n2)c1C`, the figure is -1.22% (inactive); as for `CC(C)CCNC(=O)C1CCCN(S(=O)(=O)c2ccc(F)cc2)C1` (centres undefined), 0.97% (inactive).
As for `O=C(CNC(=O)[C@@H]1Cc2ccccc2CN1)NC1CCCCC1`, the figure is -3.14% (inactive); as for `Cc1cc(C)nc(-n2ncc3c2CC(c2ccc(C(C)C)cc2)CC3=O)n1` (centres undefined), -17.4% (inactive); as for `Cc1ccc(C)c2c1cc(C)c1nnc(SCC(=O)Nc3cccc(C(=O)O)c3)n12`, -4.22% (inactive).
Consider `CC1CCCC(NC(=O)c2cc(-c3ccncc3)nc3ccccc23)C1C` (centres undefined), for which the inhibition was -8.76% (inactive).
`CN(C)S(=O)(=O)c1ccc(N/C=C(\[N+](=O)[O-])S(=O)(=O)c2ccccc2)cc1`: the inhibition is 0.88% (inactive).
On to `O=C(C(=O)N1CCc2ccccc2C1)c1c[nH]c2ccccc12`, for which the inhibition is 67% (active).
Regarding `CC(=O)Nc1ccc(NC(=O)CSc2nnnn2-c2ccccc2F)cc1`, the inhibition was 2.29% (inactive).
In the case of `Cc1ccc(OCCOc2cccc(/C=N/NC(N)=O)c2)cc1`, the inhibition was -2.28% (inactive).
For `CCN(CC)S(=O)(=O)c1ccc(N(C)Cc2ccc(C(F)(F)F)cc2)nc1`, the inhibition is -7.77% (inactive).
As for `CN(Cc1c(F)cccc1Cl)S(=O)(=O)c1cccs1`, the figure is 49.8% (active); as for `O=C1C[C@@H]2c3c(cccc3CN1Cc1ccccc1)C[C@@H](O)[C@H]2O`, 0.85% (inactive); as for `CCCCn1c(N)c(N(CC(C)C)C(=O)CSc2ccc([N+](=O)[O-])cc2)c(=O)[nH]c1=O`, 8.17% (inactive).
With `S=C(Nc1ccccc1)Nc1ccc2ccccc2c1`, the inhibition is -5.73% (inactive).
As to `O=C(N/N=C\c1ccc(Br)cc1)c1ccc(Cn2cccn2)o1`, the inhibition was -3.61% (inactive).
The figure for `Cc1cc(N(C)C)cc(C)[n+]1[O-]` is 1% (inactive); for `Cc1cccc(C)c1-n1c(C)cc(/C=C2\C(=O)NN(c3ccccc3)C2=O)c1C` it is 50.9% (active).
Take `CCc1c(O)cc2n(c1=O)-c1ccccc1C2(C)C`: the inhibition was -8.25% (inactive).
As to `NS(=O)(=O)c1ccc(CCNc2nc(C(F)(F)F)nc3ccccc23)cc1`, the inhibition is -2.12% (inactive).
Regarding `O=C(COC(=O)Cn1[nH]c(=O)c2ccccc2c1=O)Nc1c(Cl)cccc1C(F)(F)F`, the inhibition is 1.19% (inactive).
As for `Cc1ccccc1N1CCN(C2CCCN(C(=O)c3ocnc3C)C2)CC1` (centres undefined), the figure is 4.49% (inactive).
Take `COc1cc(OC)cc(C(=O)Nc2ccc(-c3nc4ccccc4o3)c(O)c2)c1`: the inhibition is 1% (inactive).
